Experimental findings from PubChem BioAssay AID435003 (Sanford-Burnham Center for Chemical Genomics, 2010) are described below.

About 1,700 (0.52%) of roughly 330,000 compounds were called active. Shown is part of a subset that was picked to be rich in actives. Unmarked numbers belong to inactive results. No stated cut-off is given here; in the data, active means inhibition above about 50%; inactive means the rest.

The nature of the experiment: inhibitors of induced NF-kB luciferase reporter, primary screen, TCR NF-kB activation inhibitor project, cell-based, luminescence, uHTS (AID 435003). The conditions noted are these: at 4 µM, active compounds read high; NF-kB luciferase reporter unless noted. A general note: In a reporter assay the amount or activity of a reporter protein is the signal.
For the compound `CCOc1ccc(-c2cc(C)[n+](CCN(CC)CC)c(-c3ccc(OCC)cc3)c2)cc1`, the inhibition (usually the change of the read-out against control, counted positive when it falls) is 72.8% (active).
In the case of `O=C(CCNS(=O)(=O)c1ccccc1)Nc1ccc(Cl)cc1C(=O)c1ccccc1`, the inhibition was -5.78%.
As to `COC(=O)[C@@H]1C(OC(=O)c2ccccc2)CC2CCC1N2C` (stereo not given in full), the inhibition was -16.7%.
For `Cc1cc2ccccn2c1C(C[N+](=O)[O-])c1c(F)cccc1Cl` (stereo not given) the value was 71.3% (active); for `CN1CCc2cc3c(cc2[C@H]1[C@@H]1OC(=O)c2c1ccc1c2OCO1)OCO3`, 5.76% [Jurkat, PMA/ionomycin-induced NF-kB luciferase reporter]; for `O=C(NCC(c1cccnc1)N1CCN(c2ccccc2)CC1)Oc1ccccc1` (stereo not given), 10.4%.
Regarding `O=C(c1cc2nc(-c3ccccc3)cc(-c3ccccc3)n2n1)N1CCC2(CC1)OCCO2`, the inhibition is -2.97%.
Under `C[C@]12CCC3C(CC[C@H]4C[C@@H](O)CC[C@]34C)C1C[C@@H](O)[C@H]2O` (stereo not given in full) stands -3.46%; under `C[C@]12CCC3C(CC[C@H]4C[C@@H](O)CC[C@]34C)C1CC[C@@H]2O` (stereo not given in full), 10.7%.
With `C[C@]12CC[C@H](O)C[C@H]1CC[C@@H]1C2CC[C@]2(C)[C@@H](C3=CC(=O)OC3)[C@@H](O)C[C@]12O` (stereo not given in full), the inhibition is 79.5% [Jurkat, PMA/ionomycin-induced NF-kB luciferase reporter] (active).
For `COc1ccc(N2C(=O)/C(=C/c3ccco3)C(=O)NC2=S)cc1` the value was 1.64%; for `CN1CCN(/N=C/c2c[nH]c3ccccc23)CC1`, -15.1%.
Under `CNC(=O)O/N=C(\N)Cc1csc2ccc(Cl)cc12` stands -0.793%; under `CCCCCCCCCCCCn1ccc(=N)cc1`, 94.2% (active); under `c1ccc(C2NCc3ccccc3-n3cccc32)cc1` (stereo not given), 10.4%.
`Cc1cc(N2C(=O)C3CCCN3C2c2ccc(Cl)c(Cl)c2)no1` (stereo not given): the inhibition was -12.8%.
With `Cc1nn(Cc2ccccc2Cl)c(Cl)c1C(=O)OC(C(=O)NC(N)=O)C(C)C` (stereo not given), the inhibition was 11.3%.
In the case of `CCOC(=O)C1(Cc2ccc(Cl)cc2)CCN(C(C)CCn2cccn2)CC1` (stereo not given), the inhibition was -3.65%.
For `COc1ccccc1C1=NCc2nnc(CSC)n2-c2ccc(Cl)cc21` the value was -5.97%; for `CCN(CC)P(=O)(Oc1cccc(C)c1)N(CC)CC`, 4.24%.
